Source: PubChem BioAssay AID488841 (Sanford-Burnham Center for Chemical Genomics, 2010)
The campaign covered roughly 1,400 compounds. About 380 (27%) were called active.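 The calls were made as follows: active = mean inhibition above 50% across duplicate retests at 10 µM; inactive = the rest.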 The list shows a part of the results.

Test: inhibition of NALP1/ASC/caspase-1 reporter signal in yeast, confirmation, NALP1 inhibitor project, S. cerevisiae, luminescence, single concentration (AID 488841);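 also: plate controls were DMSO in galactose medium for no effect and cells in plain SD medium for full effect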
Settings: S. cerevisiae NALP1/ASC/Caspase-1 reporter, beta-gal luminescence; at 10 µM; active compounds read high

inhibition, active:
OC(CN1CCCCC1)Cn1c2ccc(Cl)cc2c2cc(Cl)ccc21 (stereo not given) 52.5%
CCOc1ccc(N2C(=O)CC(N)C2=O)cc1 (stereo not given) 64.3%
O=C(/C=C/c1c[nH]c2ccccc12)c1ccccc1 80.5%
O=C(Nc1ccc2c(c1)Cc1ccccc1-2)c1ccncc1 64.8%
CCOc1ccc(NC(=O)c2csc3c2CCCC3)cc1 52.4%
O=C(CN1CCSC1=NCc1ccccc1)c1ccc(Cl)c(Cl)c1 52.2%
O=S(=O)(Nc1ccc(-n2cccc2)cc1)c1ccc(Cl)cc1Cl 52.4%
CCNC(=S)SCCOc1ccccc1C 57.5%
Cc1cc(C)n(CCOc2ccc(Cl)cc2Cl)n1 53.1%
C=C(C)COc1ccc2c(CC)cc(=O)oc2c1C 63.1%
C1CCC(C(CC2CCCCN2)C2CCCCC2)CC1 (stereo not given) 54.6%
O=S(=O)(c1ccc(Br)cc1)N1CCCN(Cc2cccc(F)c2)CC1 59.5%
Cc1ccc2nc(N(CCCN(C)C)C(=O)c3sc4ccccc4c3Cl)sc2c1 53.6%
Cc1ccc2sc(N(CCCN(C)C)C(=O)CCS(=O)(=O)c3ccccc3)nc2c1C 88.8%
CCCc1[nH]n(-c2nc3ccccc3s2)c(=O)c1C=NCC(C)C 54.1%
O=C1CC(c2ccccc2Cl)CC(O)=C1C=Nc1ccccc1 (stereo not given) 52.8%
COc1ccc(OCCCC(=O)NCCc2ccccc2)cc1 60.8%
CC1CCCN(c2nc(NCc3ccco3)nc(N)c2[N+](=O)[O-])C1 (stereo not given) 55.1%
Cc1ccc(C(=O)Nc2ccc3nc(C)sc3c2)s1 77%
O=C(c1ccc(Br)s1)N1CCN(C/C=C/c2ccccc2)CC1 50.6%
CCCCCCOc1ccc(/C(C)=N/NC2=NCCN2)cc1 51.5%
S=C1SCN(Cc2cccnc2)CN1Cc1cccnc1 76%
CC(NCCC(c1ccccc1)c1ccccc1)c1ccccc1 (stereo not given) 50.5%
O=C(CCC1CCCCC1)N1CCN(Cc2ccc3c(c2)OCO3)CC1 59.6%
O=C(NCc1cccs1)c1csc2ccccc12 51.3%
CSc1nnc(-c2cc3c(s2)-c2ccccc2CC3)o1 56.6%
O=C(NCCc1csc(-c2ccccc2)n1)c1ccc(Br)o1 57.4%
CC(=O)N1N=C(c2ccc3ccccc3c2)OC1(C)C 77.3%

inhibition, inactive:
O=C(O)c1ccc2c(c1)N(Cc1cccc(F)c1)C(=O)CS2 19%
O=C(CSc1nc(-c2ccccc2)cs1)Nc1cccc([N+](=O)[O-])c1 47.1%
CC(C)C(C(=O)O)N1C(=O)/C(=C/c2cccn2C)SC1=S (stereo not given) 42.4%
c1ccc(-c2noc(-c3ccccc3-c3ccccc3)n2)cc1 23.8%
CCC(C)C(=O)N1c2ccccc2C(=C2SC(C(=O)OC)=C(C(=O)OC)S2)C(=S)C1(C)C (stereo not given) 40%
O=C(Cc1ccc([N+](=O)[O-])cc1)c1ccc(O)cc1O 39%
COc1ccc(CNCCSc2nnnn2C)cc1OC 49%
C/C(=N\NC(=O)Nc1ccccc1)c1ccccc1 47.1%
O=C(NC1=NCCS1)c1ccc(Cl)s1 42.9%
CN(Cc1ccccc1)c1ncnc2c1cnn2-c1ccccc1 49.5%
CS(=O)(=O)N(CC(=O)Nc1ccccc1Sc1ccccc1)C1CCCCC1 -0.35%
CC1CCCCN1C(=S)Nc1ccc2nc3n(c(=O)c2c1)CCCCC3 (stereo not given) 35%
O=C(CCN1C(=O)c2ccccc2C1=O)N1CCN(C2c3ccccc3-c3ccccc32)CC1 18.4%
CSc1nc(C)cc(OCCO)n1 27.2%
O=C(c1ccco1)N1CCN(Cc2cn[nH]c2-c2cccc3ccccc23)CC1 25.2%
Cc1nnc(-c2ccccc2)o1 31.1%
O=C(COC(=O)c1ccc(-c2ccc([N+](=O)[O-])cc2)o1)NC(=O)NC1CCCCC1 37.8%
CCc1cccc2c(C(=O)COC(=O)c3ccccc3)c[nH]c12 40%
CCCN(CCC)C(=O)Cn1c(=O)n(CCCCC(=O)NCc2ccco2)c(=O)c2ccccc21 29.8%
Cc1cccc(/C=N/n2c(-c3cc(-c4ccccc4)n[nH]3)n[nH]c2=S)c1 27.3%
CCn1ncc([N+](=O)[O-])c1C(=O)Nc1ccc(C(=O)N2CCCCC2)cc1 32.5%
CCOC(=O)C(=O)NNc1ccc(Cl)cc1 40.9%
O=C1NC(c2ccccc2)Nc2c1sc(=S)n2-c1ccccc1 (stereo not given) 25.1%
O=C1c2ccccc2C(=O)c2cc(NC(=O)C3CC3)ccc21 44%
CCC(=O)N(Cc1cc2c(C)ccc(C)c2[nH]c1=O)C1CCCCC1 27.1%
Cc1nc2cc(C(=O)NCc3ccc4c(c3)OCO4)ccc2n1-c1ccc(Br)cc1 43.1%
O=C(CSC1=NS(=O)(=O)c2ccccc21)Nc1ccccc1 37%
CCN1CCN(c2cc(C(C)C)nc3c(-c4ccccc4)c(C)nn23)CC1 40.4%
Cc1cccc2sc(N(CCCN(C)C)C(=O)c3sc4ccccc4c3Cl)nc12 35.9%
O=C(Oc1cccc2cccnc12)c1ccc(N2C(=O)C3C4CCC(C4)C3C2=O)cc1 (stereo not given) 31%
Cc1nc(/N=C(\N)NC(=O)N2c3ccccc3Sc3ccccc32)nc2ccccc12 44.3%
c1csc(C2Nc3ccccc3-c3nc4ccccc4n32)c1 (stereo not given) 31.5%
O=C(/C=N/O)Nc1cccnc1 19.7%
O=C(O)/C=C/C(=O)OC1CC2CCC1C2 (stereo not given) 24.1%
CCOc1cc(-c2c(C)c(C)nc(N)c2C#N)ccc1O 30.4%
COc1ccc(NC(=S)N(C(C)C)C2CCN(C(C)C)CC2)cc1Cl 21.6%
NNC(=S)NCc1cccnc1 24.5%
COC(=O)C(CCSC)NC(=O)Cn1ncc2c(=O)oc3ccccc3c21 (stereo not given) 35.1%
O=C(COc1ccccc1Cl)NCCC1=CCCCC1 38.7%
CCOC(=O)N1CCC(=NNS(=O)(=O)c2cccc([N+](=O)[O-])c2)CC1 24%
N/C(Cc1ccc(Cl)cc1)=N\OC(=O)C1CCCCC1 46.6%
O=C(Nc1cc(N2CCOCC2)ncn1)NC1(C(F)(F)F)Oc2ccc(Cl)cc2O1 (stereo not given) 30.7%
COc1ccc(OC)c(/C=c2\sc3nc(-c4cccs4)nn3c2=O)c1 28.1%
CCC(C)NCCOc1cccc(Br)c1 (stereo not given) 26.1%
CCOC(=O)c1cnc2ccccc2c1Nc1cc(C(=O)O)ccc1C 26.6%
CCOc1ccc(CNC(=O)c2cc3oc4ccccc4c3n2C)cc1 7.2%
Cc1ccc(NC(=O)N(C2CCCCC2)C(C)c2cccnc2)cc1C (stereo not given) 32.9%
O=C(c1ccccc1)c1c2c(cc3sc4ccccc4[n+]13)-c1cccc3cccc-2c13 35.5%
CCOc1ccc(C(=O)Nc2ccc(-c3nc4ccccc4[nH]3)cc2)cc1[N+](=O)[O-] 26.6%
O=C1C=CC(=O)N1CCNc1ncc(C(F)(F)F)cc1Cl 46.6%
O=C(OC1CCOC1=O)c1cc(-c2ccc(Br)cc2)nc2ccccc12 (stereo not given) 21%
Cc1sc(NC(=O)c2cc3ccccc3oc2=O)c(C(=O)OC(C)C)c1-c1ccccc1 28.5%
CCn1c(SCC(=O)Nc2oc(-c3ccccc3)c(-c3ccccc3)c2C#N)nnc1-c1cc(OC)cc(OC)c1 22.6%
c1ccc(Nc2ccccn2)cc1 27.3%
COCCNC(=O)CCc1ccc(S(=O)(=O)Nc2ccc(C)cc2)cc1 25.8%
CCOC(=O)c1sc(NC(=O)Nc2cccc(Cl)c2)cc1C 5.75%
O=S(=O)(Nc1ccc(Oc2ncccn2)c(Cl)c1)c1ccc(F)cc1 23%
O=c1c(Br)c(N2CCCC2)cnn1-c1ccccc1 41.4%
Clc1ccc(C2=NNC(=NCc3ccc4c(c3)OCO4)SC2)cc1 27.9%
CN1C(=O)CSc2ccc(NC(=O)N3CCN(c4ccccn4)CC3)cc21 24%
COC(=O)c1c(NC(NC(=O)C(C)C)C(Cl)(Cl)Cl)sc2c1CCC2 (stereo not given) 21%
C=CCNc1oc(COc2ccc(C)cc2)nc1C#N 47.8%
N#Cc1cccc(N=Cc2c(O)ccc3ccccc23)c1 24.8%
CC(C)c1ccc(N2C(=O)CC(Sc3ncn[nH]3)C2=O)cc1 (stereo not given) 48.5%
Cc1ncc(S(=O)(=O)c2ccccc2)c(-c2ccccc2Cl)n1 10.2%
CCCc1ccc(-c2c(C)sc(N)c2C#N)cc1 39%
COc1ccccc1C(=O)Nc1nc2nc(-c3ccccc3)cc(=O)n2[nH]1 22.9%
COc1ccc(CN2CC(C(=O)NCCN3CCN(c4ccccc4F)CC3)CC2=O)cc1 (stereo not given) 32%
COC(=O)c1ccc(C(=O)OC)c(NC(=O)CN2CCN(c3ccccc3OC)CC2)c1 38.4%
CN1C/C(=C/c2ccncc2)C(=O)/C(=C/c2ccncc2)C1 13.2%
COc1ccc2nc3oc(C(=O)Nc4ccc(OC)c(OC)c4)cc3cc2c1 23.6%
O=C(Nc1ccc(-c2nc3ccccc3s2)cc1)C1=COCCO1 25.9%
Cc1ccc2nc(-c3ccc(NC(=O)CN(c4ccccc4C)S(C)(=O)=O)cc3)sc2c1 37.2%
Cn1nnc(NC(=O)/C=C/c2ccco2)n1 35%
COc1ccc(-c2csc(N3C(=O)C4C5c6ccccc6C(c6ccccc65)[C@@H]4C3=O)n2)cc1 (stereo not given in full) 45.8%
CN(C)CCNC(=O)COc1ccc(Cl)cc1Cl 25.2%
CCCCCOc1ccc(Cn2ccnc2)cc1[N+](=O)[O-] 43%
